Measured values from ChEMBL document CHEMBL4513216, “Probing the Open Global Health Chemical Diversity Library for Multistage-Active Starting Points for Next-Generation Antimalarials” (ACS Infect Dis, 2020).
About 2,700 (4%) of roughly 68,000 compounds showed an effect of 50% or more. The sample as a whole holds a higher share of strong results than the screen did.

Tested on: Plasmodium berghei
Assay: Screen against P. berghei liver stage (PbLuc), transformed with Luciferase, at 2uM
Format: functional, HepG2
Settings: tested at 2 uM

Structure (SMILES) | INHIBITION
CCCS(=O)(=O)N1CCC(Nc2c(F)cc(C#N)cc2F)CC1 | 10.85%
CCc1nc(CNC(C)c2cccc(N3CCCC3=O)c2)cs1 (stereo not given) | 0.45%
Cc1ocnc1C(=O)N1CC[C@@H](O)[C@@H](O)[C@H](N2CCC(F)(F)CC2)C1 | 7.4%
CCN(C)c1ncnc2c1CCN(CC1CCOC1)CC2 (stereo not given) | 26.76%
Cc1nc(-c2ccccc2)n(CC(=O)NC(C)C2CC2)n1 (stereo not given) | 32.56%
c1cc2nccc(CC3CCCN(C4CCOCC4)CC3)c2cn1 (stereo not given) | 24.56%
Cc1c(NCc2ccc(C#N)cc2)cccc1S(=O)(=O)NC1CC1 | 21.14%
Cn1c(C2CC2)nc2c1CCN(CCOc1cccc(F)c1)C2 | -9.49%
Cc1cc(Cc2ccccc2C)cc(C2CCCNC2)n1 (stereo not given) | 54.02%
COCCOc1ccccc1C(=O)N1CCCCC1c1nccs1 (stereo not given) | 45.75%
CCCc1nnc2sc(CC3CN(Cc4ccccc4)CCO3)nn12 (stereo not given) | 51.43%
Cn1nnnc1SC1CCCN(c2cccc(F)c2)C1=O (stereo not given) | 14.65%
CCOC(=O)C(C)Nc1ccc(CCN2CCOCC2)cc1 (stereo not given) | -48.91%
COc1ccc(OCc2cc(C(=O)N3CCC(O)CC3)n[nH]2)c(Cl)c1 | 8.57%
CC(Cn1ccnc1)NCc1csc2c1CCCC2 (stereo not given) | 66.4%
Cc1ncccc1C(=O)Nc1cccc(C[S+](C)[O-])c1C (stereo not given) | 31.58%
Cc1cccc(NC(=O)CCC(=O)NCC(=O)c2ccccc2F)c1 | 22.31%
Cc1ncoc1C(=O)N1CC[C@@]2(C[C@H](NS(C)(=O)=O)CCO2)C1 | -43.98%
CCCc1noc(CCC(=O)N2CCCC2c2ccncc2)n1 (stereo not given) | -33.92%
Cc1cc(CC(C)NC(=O)Cc2cc(F)ccc2C)[nH]n1 (stereo not given) | 27.47%
CC(NC(=O)N(C)Cc1cnn(C)c1)c1nncn1C (stereo not given) | 18.63%
CN(C)CC1CN(c2ncnc3[nH]ccc23)CCO1 (stereo not given) | -35.72%

Structure (SMILES) | INHIBITION
CCC(=O)N1CCN(Cc2cnc(C)nc2)[C@H]2CS(=O)(=O)C[C@H]21 | -36.29%
Cc1c[nH]cc1C(=O)N1CCN(CCc2cccs2)CC1 | -14.3%
CCCC(=O)NC1CCCN(Cc2cccs2)C1 (stereo not given) | 53.65%
O=C(C1COc2ccccc2C1)N(CCO)Cc1ccccc1 (stereo not given) | -49.31%
N#Cc1cccc(CN2Cc3nccn3CC(COCC3CC3)C2)c1 (stereo not given) | -17.39%
CCCc1cc(=O)[nH]c(-c2cccc(CN3CCN4CCCC4C3)c2)n1 (stereo not given) | -19.98%
CC(NC(=O)c1cc(=O)n(C)c(=O)n1C)c1ccccc1-n1cccn1 (stereo not given) | 50.97%
Cc1noc(-c2ccc(N3CCCC(C(=O)N4CCSCC4)C3)nc2)n1 (stereo not given) | -13.24%
O=C(Nc1cnccn1)[C@@H]1COC[C@H]2CN(C3CCCC3)C[C@H]21 | -31.17%
Cc1nnc(NC(=O)NCCN(C(=O)OC(C)(C)C)C2CC2)s1 | -25.33%
Cc1cc(C)nc(C2CCN(C(=O)CCn3ncc4ccccc43)C2)n1 (stereo not given) | 30.73%
CN(C)CC1CN(c2ccc(C#N)cn2)CCO1 (stereo not given) | 54.85%
CC(C)=CCN1C[C@@H]2CC[C@H]1CN(Cc1coc(C)n1)C2 | -60.75%
O=C(CNC(=O)c1ccccc1I)NCc1ccccc1F | -20.75%
CC(C(=O)NCc1ccc(F)cc1)N(C)CCN1CCOCC1 (stereo not given) | 10.71%
Cc1ccc(CN2Cc3c(C(=O)N4CCCC4)nn(C)c3C2)s1 | -64.97%
c1csc(CN2CCC3(CCOCC3COCC3CC3)CC2)n1 (stereo not given) | -23.51%
CCNC(=O)C1CCN(Cc2ccc(C(=O)Nc3cnns3)cc2)C1 (stereo not given) | 29.78%
O=C(CCCN1CCCCC1)N1CCN(C(=O)c2ccc[nH]2)CC1 | 2.7%
CCNC(=O)NC(=O)CN1CCOC(c2ccc(Br)cc2)C1 (stereo not given) | 59.94%
Cc1noc(C)c1CN1CC[C@H]2OCC[C@@H](C(=O)N3CCCO3)[C@@H]2C1 | -13.8%
N#Cc1cccc(S(=O)(=O)N2CCCCC2C(N)=O)c1 (stereo not given) | 70.24%

Structure (SMILES) | INHIBITION
O=C(Nc1ccccc1)N1CCN(Cc2noc(C3CC3)n2)CC1 | 31.7%
Cc1cccc(CN2CC[C@@H]3[C@@H]2CCN3C(=O)c2cnoc2C)n1 | -15.6%
COC1[C@@H]2CC[C@H]1CN(c1nc(C)nc3sccc13)C2 (stereo not given in full) | 32.26%
COCCN1C(=O)[C@@H]2CC[C@H]1CN(c1ncccn1)C2 | 57.34%
N#Cc1cccc(CN2CC3(CCCCN3c3cncnc3)CC2=O)c1 (stereo not given) | -29.69%
CC[C@@H](CO)NC(=O)c1cc(COc2ccc(OC)cc2Cl)[nH]n1 | 69.67%
CC(C)CN1CCC2(CC1)C(=O)Nc1ccc(C(=O)N(C)C)cc12 | 11.28%
CCOc1ncnc2c1CCN(c1cc(C(F)(F)F)ncn1)CC2 | -17.38%
O=C(NC1CC1)N1CCC2(CC1)C(=O)NCCN2Cc1ccccc1 | -11.54%
N#Cc1cccc(N2CC3(CCN(C(=O)c4ccnnc4)C3)CC2=O)c1 (stereo not given) | 25.24%
O=C(NCC(F)(F)F)C1CSCN1S(=O)(=O)c1ccccc1F (stereo not given) | 14.06%
CCc1ncc(C(=O)N2CCCC2Cn2cccn2)s1 (stereo not given) | 17.31%
CC(=O)NCCNC(=O)c1nc(C2CC2)n(-c2ccccc2Cl)n1 | -1.79%
Cc1nc2ccccc2nc1CN1CCCCC1Cn1cncn1 (stereo not given) | 12.74%
CN(C)C(=O)CN1C[C@H]2CC[C@@H](C1)N(Cc1ccccc1OCCO)C2 | 5.28%
O=C(NCC(=O)N1CCCC1)c1nc(Cc2c(Cl)cccc2Cl)no1 | 57.4%
CCCN(CCc1ccccn1)C(=O)CCc1cnn(C)c1 | -46.85%
CC(NC(=O)CCn1cccn1)c1cn(-c2ccccc2)nn1 (stereo not given) | 2.26%
Nc1nccc(N2CCC(c3cc(Cc4ccccc4)n[nH]3)CC2)n1 | 56.33%
COc1cccc(CNC(=O)N2CCCC(Cn3cc(CN)nn3)C2)c1 (stereo not given) | 76.82%
Cc1cncc(NC(=O)c2ccc(CN3CC[C@H](O)C3)cc2)c1 | 42.48%
Cc1ncc(CN2CCC(O)(c3ccccc3F)CC2)cn1 | 4.19%

Structure (SMILES) | INHIBITION
O=C(NCc1n[nH]c2c1CCCCC2)c1cnn2c1CCCC2 | -23.38%
Cc1ccccc1C(=O)Nc1cnn(CC(=O)NC2CCCC2)c1 | -24.24%
Cc1nc(C)c(CN2CCC(N(C)Cc3nnc(C4CC4)o3)C2)s1 (stereo not given) | 37.9%
CC(C)N(C)Cc1cnc2n1CCN(C(=O)Cc1cccs1)C2C (stereo not given) | 70.31%
COc1cccc(Cn2c(C)c(C)oc2=O)c1OC | 23.87%
Cc1csc(CCNC(=O)c2cc3c(nc2O)CCC(C)C3)n1 (stereo not given) | -46.57%
O=C(Cc1ccon1)NC1CCCN(c2ccccc2F)C1=O (stereo not given) | 28.73%
Cc1nc(CN2CCC3(CC2)CC(=O)N(C)c2ccccc23)cs1 | 9.8%
OC(CN1CCN(CC(F)F)CC1)c1ccc(Br)cc1 (stereo not given) | 15.84%
Cc1nn2cccnc2c1C(=O)N1CCCC(n2ccnc2C)C1 (stereo not given) | 56.02%
Cc1nccc([C@@H]2C[C@@H]3CCN(S(C)(=O)=O)C[C@H]3O2)n1 | 26.65%
CC(=O)N1CC2(CCCN2Cc2ccc(Cl)cc2)Cc2ccccc21 (stereo not given) | 6.9%
CCCc1nc(C(C)(C)NC(=O)C2CC(=O)N(CC)C2)no1 (stereo not given) | -2.17%
CN(Cc1ccccc1)C(=O)Cn1nc(N2CCSCC2)ccc1=O | 22.88%
Cc1nn(-c2ccccc2)c(C)c1CC(=O)NC1CC(=O)N(C)C1 (stereo not given) | 59.03%
CCOc1ccc(C(=O)N(C)Cc2nccn2CC(F)(F)F)cc1 | 52.57%
Cc1cnn(C2CCCN(C(=O)c3ccc(N4CCCC4)nn3)C2)c1 (stereo not given) | -104.9%
CS(=O)(=O)N1CCOCC2(CN(Cc3ccc(F)cc3)CCO2)C1 (stereo not given) | -64.46%
CCCn1ncc(CN2C[C@@H]3CCCN3C[C@H]2Cc2ccccc2)c1C | 37.6%
CCOCC(O)CN1CCN(C(=O)c2cc(F)cc(F)c2)CC1 (stereo not given) | -41.07%
Cc1nnc(CSc2ccccn2)o1 | -43.6%
COCC(=O)N1CCC2(CC1)C(=O)N(Cc1cccnc1)CCN2C | 33.3%

Structure (SMILES) | INHIBITION
CC(C)NC(=O)N1C[C@@H]2C[C@H](C(=O)NCc3ccccc3)[C@H](C1)O2 | 36.17%
[O-][S+](CCN1CCc2[nH]nc(C(F)(F)F)c2C1)c1ccccc1 (stereo not given) | -62.71%
CCC(C)N(Cc1ccncc1)C(=O)CCSC (stereo not given) | -20.95%
COc1ncnc(N)c1CNCCc1ccc(-n2cccn2)cc1 | 18.37%
CCc1ncc(-c2cn(CCSc3ncn[nH]3)nn2)cn1 | -5.87%
CS(=O)(=O)Nc1cccc(C(=O)Nc2ccc3c(c2)C(=O)NC3)c1 | -7.99%
Cc1ccc2c(c1)c(CNC(=O)C1CCCN(CC(N)=O)C1)nn2C (stereo not given) | -1.87%
CC(=O)c1cccc(OCC(=O)NS(=O)(=O)c2ccc(C)s2)c1 | -36.13%
CCc1[nH]n(C)c(=N)c1-c1ccc2c(c1)OCO2 | 37.53%
Cc1ccsc1CN(CCN(C)C)C(=O)C1=NNC(=O)CC1 | -1.87%
CCC(C)(CNC(=O)Nc1nccs1)N1CCOCC1 (stereo not given) | 21.24%
COc1c[nH]c(C(=O)Nc2nc(C)cs2)cc1=O | 79.68%
Cc1cc(C(C)NC(=O)c2ccc(O)nc2)c(C)o1 (stereo not given) | 56.96%
Cn1cccc1C(=O)NC(C)(C(N)=O)c1cccc(C(F)(F)F)c1 (stereo not given) | -23.95%
CNS(=O)(=O)c1ccc(CNC(=O)C2CCCO2)cc1 (stereo not given) | 52.17%
NCCn1nc(C2CCN(Cc3ccccc3)C2)c2nccnc21 (stereo not given) | 8.26%
Cc1oncc1C(=O)N1CC[C@H]2C[C@H](c3ccncn3)O[C@@H]2C1 | 52.34%
COc1ccc(C(=O)C2CCCN(c3cnccn3)C2)c(C)c1 (stereo not given) | 16.87%
CN(Cc1nnc2n1CCC2)C(=O)Cc1ccc2c(c1)CCC2 | -9.49%
CS(=O)(=O)Cc1cc(F)ccc1NCc1nnsc1Cl | -13.68%
Cc1ncsc1CCC(=O)NC1CCN(c2ncccc2C#N)CC1 | 51.81%
COCC(NC(=O)c1cc(NC(C)=O)ccc1Cl)c1ccccn1 (stereo not given) | 29.13%
